Data from PubChem BioAssay (NCI).
About 83,000 compounds went through this panel and 20% of them were active in at least one assay; those are over-represented in the sample as a whole.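 Step 1: grow cells in 96-well plates. Step 2: add test compound at a single concentration. Step 3: incubate 48 h. Step 4: record percent growth.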 Active and inactive are the calls of the source. The calls were made as follows: active = growth percent below 10; inactive = the rest.

Tests used:
Experiment in all cases: NCI-60 one-dose screen, 48 h (100 = growth as untreated, 0 = no growth, -100 = all killed)
Conditions in all cases: 10 µM unless noted
NCI-H23 lung = system: NCI-H23 lung
NCI-H226 lung = system: NCI-H226 lung
NCI-H322M lung = system: NCI-H322M lung
HOP-62 NSCLC = system: HOP-62 NSCLC
NCI-H460 lung = system: NCI-H460 lung
HOP-92 NSCLC = system: HOP-92 NSCLC
NCI-H522 lung = system: NCI-H522 lung
A549/ATCC NSCLC = system: A549/ATCC NSCLC
786-0 renal = system: 786-0 renal
COLO 205 colon = system: COLO 205 colon

Measured: growth

O=C1OCC2=C1C(c1cccc(C(F)(F)F)c1)c1cc3c(cc1N2CCO)OCCO3 (stereo not given)
inactive: NCI-H23 lung 28.5% | NCI-H226 lung 52.3% | NCI-H322M lung 51.3% | HOP-62 NSCLC 23.5% | HOP-92 NSCLC 63.3% | A549/ATCC NSCLC 16.3% | 786-0 renal 25.5%
active: NCI-H460 lung 7.21% | NCI-H522 lung 7.2% | COLO 205 colon -17.7%

Cc1ccc(S(=O)(=O)OC[C@@]2(C)CC[C@]3(C)CC[C@]4(C)C(=CC[C@@H]5[C@@]6(C)CCCNC(C)(C)[C@@H]6CC[C@]54C)[C@@H]3C2)cc1
active: NCI-H23 lung -64.5% | NCI-H322M lung -87.4% | HOP-62 NSCLC -82.8% | NCI-H460 lung -74.6% | HOP-92 NSCLC -71.2% | NCI-H522 lung -81.5% | A549/ATCC NSCLC -75.9% | 786-0 renal -79% | COLO 205 colon -82.6%
inactive: NCI-H226 lung 19.7%

Cc1c(O)c(O)cc2c3c(oc12)CC(c1ccc2c(c1)OCO2)CC3=O (stereo not given)
active: HOP-92 NSCLC -37.4%
inactive: NCI-H23 lung 83.4% | NCI-H226 lung 81.2% | NCI-H322M lung 90.1% | HOP-62 NSCLC 75.2% | NCI-H460 lung 93.7% | NCI-H522 lung 53.3% | A549/ATCC NSCLC 93.8% | 786-0 renal 100% | COLO 205 colon 103%

CC1=C2[C@@H](CC1)[C@]1(C)O[C@@](C3CC3)(C[C@H]1OC(=O)CO)[C@H]2OC(=O)/C=C/c1ccccc1
inactive: NCI-H23 lung 103% | NCI-H226 lung 86.7% | NCI-H322M lung 82.2% | HOP-62 NSCLC 89.6% | NCI-H460 lung 90.7% | HOP-92 NSCLC 82.2% | NCI-H522 lung 88.4% | A549/ATCC NSCLC 79% | 786-0 renal 73.2% | COLO 205 colon 116%

Cc1c(C(C)(C)O)cn2ncnc(Oc3ccc(NC(=O)Nc4ccc(Cl)c(C(F)(F)F)c4)cc3)c12
active: HOP-92 NSCLC 4.28%
inactive: NCI-H23 lung 23.6% | NCI-H226 lung 65.5% | NCI-H322M lung 56.7% | HOP-62 NSCLC 65.4% | NCI-H460 lung 13.1% | NCI-H522 lung 11.6% | A549/ATCC NSCLC 32.8% | 786-0 renal 26.5% | COLO 205 colon 45.6%

C/C(=C(\c1ccc(OCCN2CCOCC2)cc1)c1ccc(OC(=O)C2CCCCC2)cc1)c1ccc(Cl)cc1
inactive: NCI-H23 lung 88.9% | NCI-H226 lung 103% | NCI-H322M lung 91.9% | HOP-62 NSCLC 99.4% | NCI-H460 lung 97.5% | HOP-92 NSCLC 71% | NCI-H522 lung 62.8% | A549/ATCC NSCLC 92.9% | 786-0 renal 80.6% | COLO 205 colon 103%

Cc1ccccc1SSc1ccccc1C
inactive: NCI-H23 lung 83.4% | NCI-H226 lung 95.6% | NCI-H322M lung 98.2% | HOP-62 NSCLC 96% | NCI-H460 lung 37.4% | HOP-92 NSCLC 81.2% | NCI-H522 lung 60.8% | A549/ATCC NSCLC 98.8% | 786-0 renal 105% | COLO 205 colon 91.4%

Cn1cc(-c2csc(-c3c[nH]c4ccc(F)cc34)n2)c2cnccc21
active: HOP-62 NSCLC -55.1% | NCI-H460 lung -54.3% | HOP-92 NSCLC -47% | NCI-H522 lung -78.5% | A549/ATCC NSCLC 5.33% | 786-0 renal -94.5% | COLO 205 colon -93.2%
inactive: NCI-H23 lung 49.3% | NCI-H226 lung 52% | NCI-H322M lung 15.4%

O=C(N=Nc1c(O)[nH]c2ccccc12)Nc1ccccc1Cl
inactive: NCI-H23 lung 80.1% | NCI-H226 lung 87.1% | NCI-H322M lung 73.5% | HOP-62 NSCLC 104% | NCI-H460 lung 92.1% | HOP-92 NSCLC 90.3% | NCI-H522 lung 78.6% | A549/ATCC NSCLC 107% | 786-0 renal 96.9% | COLO 205 colon 105%

COc1ccc(Nc2ncnc3ccc(-c4cncc(NS(C)(=O)=O)c4)cc23)cc1Cl
inactive: NCI-H23 lung 35.4% | NCI-H226 lung 56% | NCI-H322M lung 54.6% | HOP-62 NSCLC 39.2% | NCI-H460 lung 75.9% | A549/ATCC NSCLC 64.5% | 786-0 renal 58.3% | COLO 205 colon 30.2%
active: HOP-92 NSCLC -7.88% | NCI-H522 lung 9.61%

COC1/C=C/OC2(C)Oc3c(C)c(O)c4c(O)c(c(C=NOC(c5ccccc5)c5ccccc5)c(O)c4c3C2=O)NC(=O)/C(C)=C/C=C/C(C)C(O)C(C)C(O)C(C)C(OC(C)=O)C1C (stereo not given)
inactive: NCI-H23 lung 21.8% | NCI-H226 lung 20.3% | NCI-H322M lung 47.4% | NCI-H522 lung 13% | A549/ATCC NSCLC 16.3% | 786-0 renal 12.2%
active: HOP-62 NSCLC -89.5% | NCI-H460 lung 2.85% | HOP-92 NSCLC -8.12% | COLO 205 colon -88.2%

Cc1cc(N2CCN(CC(=O)Nc3ccc4c(ccn4Cc4ccccc4)c3)CC2)nc(N2CCCCCC2)n1
inactive: NCI-H23 lung 53.2% | NCI-H226 lung 57.4% | NCI-H322M lung 77.9% | HOP-62 NSCLC 59.8% | NCI-H460 lung 40% | NCI-H522 lung 62.4% | A549/ATCC NSCLC 46.3% | 786-0 renal 79.4% | COLO 205 colon 30.6%
active: HOP-92 NSCLC 0.991%

Cc1cc(N2CCCCC2)nc(NCc2cc(Nc3ccnc4cc(Cl)ccc34)ccc2F)n1
inactive: NCI-H23 lung 22.3% | NCI-H226 lung 68.2%
active: NCI-H322M lung -12.7% | HOP-62 NSCLC -49.5% | NCI-H460 lung -22.7% | HOP-92 NSCLC -21.9% | NCI-H522 lung -57.9% | A549/ATCC NSCLC 2.71% | 786-0 renal -80.1% | COLO 205 colon -72.7%
